Measurements published in PubChem BioAssay (Tox21).
Records with an inconclusive call do not appear. Activity calls are given as the source filed them. Unless noted, calls follow the shape of the dose curve; as a rule, active = well fitted curve in the direction sought with a large enough effect in the repeat runs; inconclusive = weak or mixed curves; inactive = no such curve, though single readings can be large; an effect the other way counts as inactive or inconclusive.

Columns and labels:
[1] = qHTS assay for small molecules that induce genotoxicity in human embryonic kidney cells expressing luciferase-tagged ATAD5 (AID 651632); also: nearly all actives have a fitted effect of over 15% in size
In short: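 A rise in luciferase signal from ATAD5-tagged HEK293T cells marks genetic stress. Cells were exposed to compounds for 16 hr at 37C, 5% CO2, then luciferase was quantified after a 30 min room-temperature incubation with Amplite.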

[2] = qHTS assay for small molecule agonists of the p53 signaling pathway - cell viability (AID 651633; calls by dose curve;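 also: p53RE-bla HCT reporter cells with a stable beta-lactamase p53 reporter; series mostly up to about 83 µM; nearly all actives have a fitted effect of over 30% in size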)
In short: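 p53RE-bla cells were treated with compound for 16 hours at 37 C. Cytotoxicity was then measured as CellTiter-Glo luminescence after 30 min at room temperature.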

[3] = qHTS assay for small molecules that induce genotoxicity in human embryonic kidney cells expressing luciferase-tagged ATAD5 - cell viability (AID 651634; calls by dose curve; also: nearly all actives have a fitted effect of over 25% in size; also: potency is read from the fitted curve at half-maximal effect)
In short: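 Cytotoxicity counter-readout: after 15.5 hr compound treatment at 37C, live-cell protease activity in ATAD5-luciferase HEK293T cells measured by CellTiter-Fluor fluorescence, 30 min development at 37C.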

[4] = qHTS assay for small molecule disruptors of the mitochondrial membrane potential - cell viability (AID 720634; calls by dose curve;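 also: human HepG2 liver cancer cells; series mostly up to about 83 µM; nearly all actives have a fitted effect of over 20% in size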)
In short: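 Cytotoxicity was quantified from ATP content by CellTiter-Glo luminescence in the same wells as the MMP dye read-out. HepG2 (2,000 cells/well) were plated overnight and exposed to compounds for 1 hr at 37 C.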

[5] = qHTS assay to test for compound auto fluorescence at 590 nm (red) in HepG2 cells (AID 720674)
In short: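 Seeding: 2,000 HepG2 cells/well, MEM/10% FBS, overnight 37 C. Dosing: compound vs DMSO. Incubation: 1 hr, 37 C, 5% CO2. Read: fluorescence 540 ex/590 em, Rose Bengal sodium as red reference.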

[6] = qHTS assay to test for compound auto fluorescence at 535 nm (green) in HepG2 cells (AID 720675)
[7] = qHTS assay to test for compound auto fluorescence at 460 nm (blue) in HEK293 cells (AID 720678)
In short: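 HEK293, 2,000 cells/well, 10% dialyzed FBS; attach 4-5 hr 37C; pin compound or DMSO; o/n 37C/5% CO2; fluorescence 405/460 nm; triamterene-equivalent units.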

[8] = qHTS assay to test for compound auto fluorescence at 590 nm (red) in HEK293 cells (AID 720679)
In short: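 Intensity at 540nm excitation and 590nm emission is reported as Rose Bengal sodium-equivalent autofluorescence. Measurements followed overnight exposure (37C, 5% CO2) of HEK293 cells, 2,000 per well, to 23 nL compound.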

[9] = qHTS assay to test for compound auto fluorescence at 535 nm (green) in HEK293 cells (AID 720680)
[10] = qHTS assay to test for compound auto fluorescence at 460 nm (blue) in HEK293 cell free culture (AID 720681)
In short: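 Compounds were added to cell-free DMEM with 10% FBS and fluorescence read directly. The blue channel used 405 nm excitation and 460 nm emission, with triamterene as the reference fluorophore.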

[11] = qHTS assay to test for compound auto fluorescence at 590 nm (red) in HEK293 cell free culture (AID 720683)
In short: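 Cell-free wells of DMEM with 10% FBS received compound, and intrinsic fluorescence was read at excitation/emission 540/590 nm. Values expressed as equivalence to Rose Bengal sodium.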

[12] = qHTS assay to test for compound auto fluorescence at 590 nm (red) in HepG2 cell free culture (AID 720684)
In short: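 Auto fluorescence equivalency versus Rose Bengal sodium, red channel Ex/Em 540/590 nm; compounds in cell-free MEM/10% FBS; DMSO vehicle control.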

[13] = qHTS assay to test for compound auto fluorescence at 460 nm (blue) in HepG2 cell free culture (AID 720685)
In short: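 Cell-free plates of MEM plus 10% FBS received 23 nL compound or DMSO vehicle; blue-channel (405/460 nm) intensity scored against triamterene as reference fluorophore.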

[14] = qHTS assay to test for compound auto fluorescence at 535 nm (green) in HepG2 cell free culture (AID 720686)
[15] = qHTS assay to test for compound auto fluorescence at 460 nm (blue) in HepG2 cells (AID 720687)
In short: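 HepG2 cells in MEM with 10% FBS, attached overnight at 37 C, were exposed to compound or DMSO for 1 hr at 37 C, 5% CO2. Blue fluorescence was read at 405/460 nm, with triamterene as reference fluorophore.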

[16] = target: Glucocorticoid receptor (Homo sapiens) (UniProt P04150); experiment: qHTS assay to identify small molecule agonists of the glucocorticoid receptor (GR) signaling pathway (AID 720691; active = well fitted activation curve with a large enough effect in the signal ratio in the repeat runs, not every such curve was filed as active; the % refers to the signal ratio)
Sequence of Glucocorticoid receptor (Homo sapiens) (P04150 whole entry, looked up): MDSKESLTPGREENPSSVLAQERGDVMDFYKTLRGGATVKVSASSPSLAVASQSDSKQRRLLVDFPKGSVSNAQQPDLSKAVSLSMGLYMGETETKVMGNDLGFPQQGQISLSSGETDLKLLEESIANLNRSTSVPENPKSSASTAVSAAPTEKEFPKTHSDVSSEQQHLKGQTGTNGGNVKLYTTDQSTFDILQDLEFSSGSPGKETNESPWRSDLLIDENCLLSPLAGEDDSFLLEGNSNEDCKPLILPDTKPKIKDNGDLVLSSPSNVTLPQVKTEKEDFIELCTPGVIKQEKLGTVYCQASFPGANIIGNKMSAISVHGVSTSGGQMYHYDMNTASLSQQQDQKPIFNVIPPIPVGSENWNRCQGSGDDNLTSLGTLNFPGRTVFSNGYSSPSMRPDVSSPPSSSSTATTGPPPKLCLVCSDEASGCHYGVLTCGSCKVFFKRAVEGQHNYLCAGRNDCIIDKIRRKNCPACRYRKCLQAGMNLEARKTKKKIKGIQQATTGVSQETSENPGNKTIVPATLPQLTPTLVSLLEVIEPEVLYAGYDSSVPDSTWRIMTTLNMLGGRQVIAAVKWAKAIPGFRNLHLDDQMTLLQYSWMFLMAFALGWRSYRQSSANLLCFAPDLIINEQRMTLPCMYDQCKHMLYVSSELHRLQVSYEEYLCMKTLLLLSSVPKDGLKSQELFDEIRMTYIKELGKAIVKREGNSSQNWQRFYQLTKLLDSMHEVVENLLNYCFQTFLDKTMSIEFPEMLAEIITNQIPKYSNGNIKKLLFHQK
In short: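 Agonist-mode qHTS in HeLa cells stably expressing a glucocorticoid-response-element beta-lactamase reporter. Fluorescence intensity read with FRET substrate (2 h, room temperature) after 18 h compound treatment at 37 C.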

[17] = target: Glucocorticoid receptor (Homo sapiens) (UniProt P04150); experiment: qHTS assay to identify small molecule antagonists of the glucocorticoid receptor (GR) signaling pathway (AID 720692; active = well fitted inhibition curve with a large enough effect in the signal ratio in the repeat runs, not every such curve was filed as active; the % refers to the signal ratio)
In short: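 Inhibition of dexamethasone-driven (5 nM final) beta-lactamase expression was measured in GRE-reporter HeLa cells over 18 h at 37C. Fluorescence was read after 2 h with the B/G FRET substrate at room temperature.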

[18] = qHTS assay for small molecule disruptors of the mitochondrial membrane potential (AID 720635); also: potency is read from the fitted curve at half-maximal effect
In short: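 HepG2 cells exposed to compound 1 hr at 37C, then Mito-MPS dye 30 min. Ratio read of aggregate (540/590 nm) versus monomer (490/535 nm) fluorescence.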

[19] = qHTS assay to test for compound auto fluorescence at 535 nm (green) in HEK293 cell free culture (AID 720682)
In short: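 Read-out: 485/535 nm fluorescence intensity, calibrated against fluorescein. Medium only (DMEM + 10% FBS, no cells); test compound or DMSO vehicle added by pintool before plate reading.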
% is scaled to controls: 0 for no effect and ±100 for the full control effect.

CC(C(=O)O)c1ccc2c(c1)[nH]c1ccc(Cl)cc12 (stereo not given)
inactive: Potency [1] | Potency [2] | Potency [3] | Potency [4] | Potency [5] | Potency [6] | Potency [7] | Potency [8] | Potency [9] | Potency [10] | Potency [11] | Potency [12] | Potency [13] | Potency [14] | Potency [15] | Potency [16] | Potency [17]

CCO[C@@H]1O[C@H](C(COCc2ccccc2)OCc2ccccc2)[C@H](OCc2ccccc2)[C@H]1O (stereo not given in full)
inactive: Potency [1] | Potency [2] | Potency [3] | fluorescence, relative to Rose Bengal [5] -0.664% [at 18.6 µM] | fluorescence, % of fluorescein control [6] -0.0707% [at 18.6 µM] | fluorescence, % of triamterene [7] -0.0314% [at 18.6 µM] | fluorescence, % of fluorescent control [8] 0.894% [at 18.6 µM] | fluorescence, % of fluorescein [9] -0.012% [at 18.6 µM] | fluorescence, % of fluorescent control [10] 0.118% [at 18.6 µM] | activity change [19] -0.0677% [at 18.6 µM, hits give high values] | fluorescence, % of fluorescent control [11] -0.0196% [at 18.6 µM] | fluorescence, % of Rose Bengal [12] -0.0599% [at 18.6 µM] | fluorescence, % of fluorescent control [13] -0.0414% [at 18.6 µM] | fluorescence, % of fluorescein control [14] -0.102% [at 18.6 µM] | fluorescence, % of fluorescent control [15] -0.0213% [at 18.6 µM] | Potency [16]
active: Potency [18] 11.4 µM

CCCCCCCCCCC[C@@H](C[C@@H]1OC(=O)[C@H]1CCCCCC)OC(=O)[C@H](CC(C)C)NC=O
inactive: Potency [1] | Potency [2] | Potency [3] | Potency [4] | Potency [5] | Potency [6] | Potency [7] | Potency [8] | Potency [9] | Potency [10] | Potency [19] | Potency [11] | Potency [12] | Potency [14] | Potency [15] | Potency [16]

Cc1c(C)c2c(c(C)c1OC(=O)c1cccnc1)CC[C@@](C)(CCC[C@H](C)CCC[C@H](C)CCCC(C)C)O2
inactive: Potency [1] | Potency [2] | Potency [3] | Potency [4] | Potency [5] | Potency [6] | Potency [7] | Potency [9] | Potency [19] | Potency [11] | Potency [12] | Potency [13] | Potency [14] | Potency [15]

c1ccc(C(O[C@@H]2CCCN(CCc3ccc4c(c3)OCO4)C2)c2ccccc2)cc1
inactive: Potency [1] | Potency [2] | Potency [3] | Potency [5] | Potency [6] | Potency [7] | Potency [8] | Potency [9] | Potency [10] | Potency [19] | Potency [11] | Potency [12] | Potency [13] | Potency [14] | Potency [15] | Potency [16]

Cl[Si](Cl)(c1ccccc1)c1ccccc1
inactive: Potency [1] | Potency [2] | Potency [3] | Potency [4] | Potency [5] | Potency [6] | Potency [7] | Potency [9] | Potency [10] | Potency [19] | Potency [11] | Potency [12] | Potency [15] | Potency [16]
active: Potency [18] 5.57 µM

O=C(Nc1ccc2c(O)c(N=Nc3ccc(N=Nc4ccc(S(=O)(=O)O)cc4)cc3)c(S(=O)(=O)O)cc2c1)c1ccccc1
active: Potency [3] 48.6 µM
inactive: Potency [1] | Potency [2] | Potency [4] | Potency [5] | Potency [6] | Potency [7] | Potency [8] | Potency [9] | Potency [10] | Potency [19] | Potency [11] | Potency [12] | Potency [13] | Potency [15]

OCC(F)(F)F
inactive: Potency [1] | Potency [2] | Potency [3] | Potency [4] | Potency [5] | Potency [6] | Potency [7] | Potency [8] | Potency [9] | Potency [10] | Potency [19] | Potency [11] | Potency [12] | Potency [13] | Potency [14] | Potency [15] | Potency [16] | Potency [17]

Cc1cc(C(C)(C)C)c(O)c(C)c1Cn1c(=O)n(Cc2c(C)cc(C(C)(C)C)c(O)c2C)c(=O)n(Cc2c(C)cc(C(C)(C)C)c(O)c2C)c1=O
active: Potency [18] 9.69 µM
inactive: Potency [1] | Potency [2] | Potency [3] | Potency [4] | Potency [5] | Potency [6] | Potency [7] | Potency [9] | Potency [10] | Potency [19] | Potency [11] | Potency [12] | Potency [13] | Potency [14] | Potency [16]

Clc1ccnc(Cl)n1
inactive: Potency [1] | Potency [2] | Potency [3] | Potency [4] | Potency [5] | Potency [6] | Potency [7] | Potency [8] | Potency [9] | Potency [10] | Potency [19] | Potency [11] | Potency [12] | Potency [13] | Potency [14] | Potency [15] | Potency [16] | Potency [17]

Clc1sc(Cl)c(Cl)c1Cl
inactive: Potency [1] | Potency [2] | Potency [3] | Potency [4] | Potency [5] | Potency [6] | Potency [7] | Potency [8] | Potency [9] | Potency [19] | Potency [11] | Potency [12] | Potency [13] | Potency [14] | Potency [15]

Cc1ccc(C(C)C)cc2c(C)ccc1-2
inactive: Potency [1] | Potency [2] | Potency [3] | Potency [4] | Potency [18] | Potency [5] | Potency [6] | Potency [7] | Potency [9] | Potency [10] | Potency [11] | Potency [12] | Potency [13] | Potency [14] | Potency [15] | Potency [16] | Potency [17]

CCCC[P+](C)(CCCC)CCCC
active: Potency [18] 13.9 µM
inactive: Potency [1] | Potency [2] | Potency [3] | Potency [4] | Potency [5] | Potency [6] | Potency [7] | Potency [8] | Potency [9] | Potency [11] | Potency [12] | Potency [14] | Potency [15] | Potency [16]

S=c1nccc[nH]1
inactive: Potency [1] | Potency [2] | Potency [3] | Potency [4] | Potency [18] | Potency [5] | Potency [6] | Potency [7] | Potency [8] | Potency [9] | Potency [10] | Potency [11] | Potency [12] | Potency [13] | Potency [14] | Potency [15]
